In PubChem BioAssay one finds inhibition data, which are given here for 41 compounds.

Molecules are shown by their SMILES.

Assay [1] has as its target PEG-3 (UniProt Q6IN02). The assay can be described thus: Peg3 promoter luciferase inhibitors, potency, dose response, cell-based, HeLa, CREF/GAPDH counter-screen panel (AID 624167). The conditions noted are these: CREF/GAPDH counter-screens; HeLa PEG-Prom luciferase reporter, overnight, run 1, dose range 1, at 100 µM (top of the series) unless noted. A general note: Counterscreens check selectivity or assay interference.

For assay [2], the target named is PEG-3 (UniProt Q6IN02). The description is as above. The conditions noted are these: CREF/GAPDH counter-screens; HeLa PEG-Prom luciferase reporter, overnight, run 2, dose range 1, at 100 µM (top of the series) unless noted.
PEG-3, sequence (Q6IN02 whole entry, looked up): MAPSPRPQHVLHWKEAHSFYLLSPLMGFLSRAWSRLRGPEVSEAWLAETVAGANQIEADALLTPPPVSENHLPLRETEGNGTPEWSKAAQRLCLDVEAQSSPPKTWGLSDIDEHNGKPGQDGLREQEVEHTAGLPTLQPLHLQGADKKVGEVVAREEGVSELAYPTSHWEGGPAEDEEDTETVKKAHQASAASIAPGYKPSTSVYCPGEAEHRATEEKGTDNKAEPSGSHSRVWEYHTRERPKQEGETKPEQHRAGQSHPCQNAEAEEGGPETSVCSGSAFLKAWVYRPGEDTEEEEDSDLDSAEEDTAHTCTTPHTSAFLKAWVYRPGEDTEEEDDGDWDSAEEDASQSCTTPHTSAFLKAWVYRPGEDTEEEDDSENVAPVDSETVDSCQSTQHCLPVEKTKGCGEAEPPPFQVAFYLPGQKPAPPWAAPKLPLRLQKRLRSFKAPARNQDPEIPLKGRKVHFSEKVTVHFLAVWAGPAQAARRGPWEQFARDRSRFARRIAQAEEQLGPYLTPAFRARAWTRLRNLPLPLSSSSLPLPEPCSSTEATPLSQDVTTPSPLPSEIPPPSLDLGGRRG

`COc1ccccc1CN(C)C(=O)c1cc(-c2cccs2)nc2ccccc12`: the values for the inhibition with PEG-3 [1] and in the assay with PEG-3 [2] were 99% and 98.8%, respectively.
As to `COc1ccccc1CCNC(=O)C1CCN(c2nnc(C)c3c(C)n(-c4ccc(C)cc4)nc23)CC1`, the inhibition in the assay with PEG-3 [1] amounted to 99%; in the assay with PEG-3 [2], 97.3%.
As to `Cn1cc(CN2CCCC(C(=O)Nc3ccc(-c4cccc(F)c4)cc3)C2)cn1` (configuration not stated), the inhibition in the assay with PEG-3 [1] turned out to be 101%; with PEG-3 [2], 102%.
On to `CC(C)c1ccc(/C=N/Nc2ccc(C(=O)O)cc2)cc1`, for which the inhibition with PEG-3 [1] is 89.9%; with PEG-3 [2] it was 84%.
The matching figures for `COC(=O)c1ccc(Nc2cc(C)nc3ccc(C)cc23)cc1`: 98.7% and 100%.
The like results for `O=C(NC1CCCCC1)Sc1ccc(Cl)cc1` were, in that order, 102% and 101%.
Regarding `O=[N+]([O-])c1cc(Cl)cc(/C=N\Nc2ccccn2)c1O`, the results for the inhibition with PEG-3 [1] and with PEG-3 [2] were 28.9% and 40.5%, respectively.
As for `CC(=O)Nc1cccc(-c2ccnc3c2CC(C)(C(=O)Nc2cccc(OC(F)(F)F)c2)O3)c1` (configuration not stated), the inhibition with PEG-3 [1] came out at 68.6%; with PEG-3 [2] it was 77.1%.
Regarding `COc1ccc(CC(N)c2csc(NC(=O)Nc3ccccc3C(C)(C)C)n2)cc1` (configuration not stated), the values for the inhibition in the assay with PEG-3 [1] and in the assay with PEG-3 [2] were 102% and 98.5%, respectively.
For the compound `COc1cc(-c2cc(C(=O)N(C)Cc3ccccc3)c3ccccc3n2)cc(OC)c1OC`, the values for the inhibition with PEG-3 [1] and in the assay with PEG-3 [2] were 79.4% and 94.8%, respectively.
Regarding `COc1ccc(-n2ncc3c(N(C)C4CCCCC4)ncnc32)cc1`, the inhibition with PEG-3 [1] amounted to 96.6%; with PEG-3 [2] it was 89.4%.
As to `O=C(Nc1ccc(-c2nc3ccccc3o2)cc1)c1ccc(N2CCOCC2)c([N+](=O)[O-])c1`, the values for the inhibition in the assay with PEG-3 [1] and in the assay with PEG-3 [2] were 17.1% and 37.6%, respectively.
On to `COc1cc(CNCCN2CCOCC2)ccc1OCc1ccc(Cl)cc1Cl`, for which the inhibition with PEG-3 [1] turned out to be 102%; with PEG-3 [2], 101%.
With `c1ccc(CCCNCCCn2cnc3c(OCc4ccccc4)ncnc32)cc1`, the figures for the inhibition with PEG-3 [1] and in the assay with PEG-3 [2] were 99.5% and 101%, respectively.
Turning to `COc1ccc(C2NCCc3c2[nH]c2ccccc32)cc1COc1ccc(F)cc1` (configuration not stated), the values for the inhibition in the assay with PEG-3 [1] and with PEG-3 [2] were 98.9% and 101%, respectively.
Consider `CCN(CC)CCCCNc1ncc2cc(-c3cc(OC)cc(OC)c3)c(NC(=O)NC(C)(C)C)nc2n1`, for which the inhibition with PEG-3 [1] worked out at 97.1%; with PEG-3 [2] it was 101%.
On to `COc1cccc2c1C(=N)c1c(O)c3c(c(O)c1C2=O)CC(O)(C(C)=O)CC3OC1CC(N)C(O)C(C)O1` (configuration not stated), for which the inhibition came to 99.1% with PEG-3 [1] and 102% with PEG-3 [2].
Regarding `COc1ccc(-n2cc(CNC3CCN(C)CC3)c(-c3cccc(F)c3)n2)cc1`, the figures for the inhibition in the assay with PEG-3 [1] and in the assay with PEG-3 [2] were 100% and 101%, respectively.
Turning to `Cc1ccc(-c2nc(C(Cl)Cl)c3ccccc3n2)cc1`, the inhibition with PEG-3 [1] amounted to 96.2%; with PEG-3 [2], 97.4%.
As to `Cc1ccc(S(=O)(=O)CCSC(=N)N)cc1`, the values for the inhibition in the assay with PEG-3 [1] and with PEG-3 [2] were 101% and 93.6%, respectively.
`CN(C)CCNc1ncnc2c1sc1nc(N3CCCC3)c3c(c12)CC(C)(C)OC3`: the inhibition is 99.7% in the assay with PEG-3 [1] and 102% in the assay with PEG-3 [2].
For `COc1ccc2sc3cccc(NCCN(C)C)c3c(=O)c2c1`, the inhibition with PEG-3 [1] was found to be 98%; in the assay with PEG-3 [2], 99.2%.
In the case of `CN(C)CCCNc1ncnc2oc(-c3ccccc3)c(-c3ccccc3)c12`, the inhibition with PEG-3 [1] is 102%; with PEG-3 [2], 101%.
As to `COc1cc(NC(=O)Nc2nc(C(N)CCc3ccccc3)cs2)cc(OC)c1OC` (configuration not stated), the inhibition with PEG-3 [1] stood at 99.2%; with PEG-3 [2] it was 97.7%.
The matching figures for `Cc1ccc(F)cc1-c1cc2nc(NCCCN(C)C)n(C)c(=O)c2s1`: 101% and 99.2%.
`O=C(CCN1C(=O)/C(=C/c2cccs2)SC1=S)N1CCCCC1`: the inhibition was 96.2% in the assay with PEG-3 [1] and 94.3% in the assay with PEG-3 [2].
The like results for `Cc1ccc(C(=O)N(CCCN(C)C)c2nc3ccc(Cl)cc3s2)cc1C` were, in that order, 99.5% and 101%.
In the case of `Cc1cc(Cl)n2ncc(-c3ccccc3)c2n1`, the inhibition in the assay with PEG-3 [1] and with PEG-3 [2] was 102% each time.
As to `CC(C)CC(NS(=O)(=O)OCC(Cl)(Cl)Cl)c1ccccc1` (configuration not stated), the inhibition in the assay with PEG-3 [1] amounted to 97.2%; with PEG-3 [2], 99.4%.
For the compound `CC1(C)CC(NCCN2CCN(C3=CC(=C(C#N)C#N)CC(C)(C)C3)CC2)=CC(=C(C#N)C#N)C1`, the inhibition with PEG-3 [1] came to 19.6%; in the assay with PEG-3 [2] it was 44%.
The like results for `COc1cccc(Nc2nc(C(N)C3CCCCC3)cs2)n1` (configuration not stated) were, in that order, 98.9% and 102%.
For `CCc1cccc(CC)c1NC(=S)NCCc1c(C)[nH]c2ccc(C)cc12`, the inhibition with PEG-3 [1] came out at 89.5%; with PEG-3 [2], 83.9%.
The matching figures for `N#Cc1cc2c(nc1SC1CC(=O)N(c3ccccc3)C1=O)CCC2` (configuration not stated): 33.5% and 25.6%.
The like results for `CN[C@H]1C[C@H]2c3[nH]c4ccc(-c5cccc(C)c5)cc4c3CCN2C[C@H]1[C@H](C)O` were, in that order, 99% and 100%.
The like results for `Cc1ccc(N2CC(C(=O)Nc3nccs3)CC2=O)cc1Cl` (configuration not stated) were, in that order, 99.5% and 63.6%.
With `Cc1ccc2cccc(OCC(=O)Nc3cccc(S(=O)(=O)N4CCCC4)c3)c2n1`, the inhibition with PEG-3 [1] came to 94.5%; in the assay with PEG-3 [2] it was 97.2%.
With `O=S(=O)(c1cccc(F)c1)N1CCN(c2nc(-c3cccnc3)nc3ccccc23)CC1`, the inhibition in the assay with PEG-3 [1] was 26.5%; with PEG-3 [2], 46.2%.
The like results for `CCOc1cc(CNCCO)cc(Br)c1OCc1ccccc1Cl` were, in that order, 100% and 99.1%.
With `CC(=O)Nc1cccc(-c2ccnc3c2CC(C)(C(=O)Nc2cccc(C(F)(F)F)c2)O3)c1` (configuration not stated), the figures for the inhibition in the assay with PEG-3 [1] and in the assay with PEG-3 [2] were 92.6% and 88.4%, respectively.
Consider `COc1ccccc1CNC(=O)c1c(N)n(CCCN2CCOCC2)c2nc3ccccc3nc12`, for which the figures for the inhibition in the assay with PEG-3 [1] and with PEG-3 [2] were 99.1% and 99%, respectively.
The matching figures for `Oc1ccc(C23CCCC2C2(CCCC2)c2ccc(O)cc2O3)c(O)c1` (configuration not stated): 99.4% and 95.5%.

By inhibition is commonly meant the change of the read-out against control, counted positive when it falls.
